The subject of the assay is Plasmodium falciparum. The experiment in a line: GSK_TCMDC: Inhibition of Plasmodium falciparum 3D7 in whole red blood cells, using parasite LDH activity as an index of growth. Test compounds present at 2uM. The format is functional.
Broadly, the Inhibition is the share of the control response that was lost under treatment. Read a low Inhibition as a weak effect. `CC(C)CC(=O)Nc1cc(=O)[nH]c2nc(-c3ccccc3)nn12`: the Inhibition was found to be 89%.
Consider `COc1ccc2nc(-c3cc(-c4ccc(NC(=O)CN5CCOCC5)cc4)cnc3N)[nH]c2c1`, for which the Inhibition was found to be 100%.
`CCN(CC)CCN(Cc1ccc(-c2ccc(C(F)(F)F)cc2)cc1)C(=O)Cn1c(CCc2ccc(F)cc2)nc(=O)c2sccc21.O=C(O)C(O)C(O)C(=O)O` came in with an Inhibition of 99%.
To `COc1cc(NCCCNC(=O)c2cc3c(Cl)cc(Cl)cc3[nH]2)nc2ccccc12` belongs 100%; to `O=C(Nc1ccccc1-c1nc2ccccc2s1)C(Cl)(Cl)Cl`, 97%; to `O=C(NC1CC1)c1ccc(Nc2nccc(-c3c(-c4cccc(NC(=O)c5c(F)cccc5F)c4)nn4ccccc34)n2)cc1`, 94%.
To `COc1ccc2nccc(N3CCN(CCNCc4ccc5c(n4)NC(=O)CO5)CC3)c2c1.Cl` belongs 92%; to `CC(C)(C)c1nn(-c2ccc(Cl)cc2)c2[nH]c(=O)c(CNCc3ccc4c(c3)OCO4)cc12`, 100%; to `Cn1nc(-c2ccc(NC(=O)Nc3ccc4ccccc4c3)c(F)c2)c2cnc(NCCN3CCOCC3)nc21.O=C(O)C(F)(F)F`, 93%.
With `Fc1ccc2[nH]c(-c3cccc(-c4ccc(CN5CCN(CCN6CCOCC6)CC5)cc4)c3)nc2c1.O=C(O)C(F)(F)F` the figure was 100%; with `NCCCNc1nccc(N2CCc3ncnc(Nc4ccc(OCc5cccc(F)c5)c(Cl)c4)c3C2)n1`, 98%; with `O=C(C1CCN(c2nnnn2-c2ccccc2)CC1)N1CCc2ccccc2C1`, 97%.
Consider `CCc1ccc(-n2cc(C(=O)c3cc(Br)ccc3O)cc(C#N)c2=O)cc1`, for which the Inhibition came out at 97%.
To `CN(C)c1ccc(CN2CCC(CNC(=O)c3cc(-c4ccccc4Cl)cs3)C2)cc1.O=C(O)C(F)(F)F` (stereo not given) belongs 91%; to `CCn1c(-c2nonc2N)nc2c(-c3ccccc3)ncc(OCCCCNCCc3ncc[nH]3)c21.O=C(O)C(F)(F)F`, 92%.
To `O=C(c1cc(C(=O)NC2CCCCC2)c(=O)n(C2CCCCC2)c1)c1cc(F)ccc1O` belongs 99%.
To `COc1ccc2nccc([C@@H](O)CN3CCC(NC(=O)c4cc5c(F)cc(F)cc5[nH]4)CC3)c2c1.CS(=O)(=O)O` belongs 100%; to `CCCCOc1cc(OC)c2ccccc2c1CCNCCCCNCCc1c(OCCCC)cc(OC)c2ccccc12.CS(=O)(=O)O`, 82%.
The compound `Cl.O=C(NCCCCN1CCC(O)(c2ccc3c(c2)OCO3)CC1)c1ccc(NC(=O)c2ccc(Cl)cc2)cc1` came in with an Inhibition of 86%.
To `Cc1cccc2nc(-c3cccc(-c4ccc(NC(=O)NCc5cccc(F)c5)cc4)c3)[nH]c12` belongs 100%; to `CCCNCc1ccc(-c2ccc(CN(Cc3cnc(C)cn3)C(=O)c3nn(-c4ccccc4)nc3C)cc2)nc1.O=C(O)C(F)(F)F`, 99%.
To `CC(C)[C@H](NC(=O)c1ccc(O)c(-c2ccc(Cl)c(Cl)c2)c1)C(=O)NC1CCCCCC1` belongs 99%; to `COc1ccc(CCNC(=O)c2ccc(-n3cc(NC(=O)c4cccnc4)cn3)cc2)cc1OC`, 90%; to `C/C=C/COc1ccc2ccccc2c1CNCCCCCCCCNCc1c(OC/C=C/C)ccc2ccccc12.CS(=O)(=O)O.O`, 87%.
To `N#Cc1cccc(NC(=O)c2ccc(S(=O)(=O)NCC3CCCN3CC3CCCCC3)cc2)c1.O=C(O)C(F)(F)F` (stereo not given) belongs 88%; to `CC(=O)c1cccc2cc(C(=O)NC3CCC(CCN4CCc5ccc(C#N)cc5C4)CC3)[nH]c12.Cl` (stereo not given), 100%; to `COc1ccc2nccc([C@H](O)CN3CCC(NCc4nc5cccc(F)c5[nH]4)CC3)c2c1.O=C(O)C(=O)O`, 98%.
`CCc1cccc(-n2c(=O)c3cccnc3n2CC(=O)NCc2ccccc2Cl)c1` came in with an Inhibition of 98%.
Turning to `CCCOc1cc(OCCC)cc(-c2cc(=O)c3ccccc3[nH]2)c1`, the Inhibition was 99%.
As for `Cc1cccc(-c2nn(-c3ccccc3)c3[nH]c(=O)c(CNC4CCCC4)cc23)c1`, the Inhibition is reported as 98%.
As to `Cn1ncc2ccc(Nc3nccc(-c4ccc5c(c4)c(N)nn5C)n3)cc21`, the Inhibition was found to be 99%.
With `O=C(NCCN1CCC(c2ncc(-c3ccccc3)o2)CC1)c1ccc(NC(=O)c2ccc(Cl)cc2)cc1` the figure was 100%; with `Br.NCC(=O)NC12CC3CC(CC(C3)C1)C2`, 87%; with `CCC(C)CN1CCCN(c2ccc(NC(=O)c3cccs3)cc2)CC1.O=C(O)C(F)(F)F` (stereo not given), 91%.
With `Cc1c(-c2cccc(CNCCc3ccc(Cl)cc3)c2)cnc(N)c1C.Cl` the figure was 87%.
To `CN(C)CCCOC(=O)c1cc2cc(-c3ccccc3)ccc2n1S(=O)(=O)Cc1ccccc1.Cl` belongs 100%; to `O=C(Nc1ccc(C(F)(F)F)cc1)c1cccc(S(=O)(=O)NCC2CCCN(CC3CCCCC3)C2)c1.O=C(O)C(F)(F)F` (stereo not given), 97%.
As to `CCN(CCCN1CCCCC1)c1cc(C)nc(Nc2ccc(C)cc2C)n1.O=C(O)C(F)(F)F`, the Inhibition came to 91%.
In turn, `CS(=O)(=O)Nc1cccc(-c2cnc3[nH]cc(-c4ccc(C(=O)O)cc4)c3c2)c1` returned an Inhibition of 98%.
With `Cl.N#Cc1ccc2c(c1)CCN(CCC1CCC(NC(=O)c3cc4ccc(Cl)cc4[nH]3)CC1)C2` (stereo not given) the figure was 100%.

Source of the values: ChEMBL document CHEMBL1157539, “Thousands of chemical starting points for antimalarial lead identification” (Nature, 2010).
